# From PubChem BioAssay (NCATS)
# Results filed as inconclusive are left out. Calls of active or inactive are those of the source. Calls follow the shape of the full dose curve.
# Assay: Primary qHTS to identify inhibitors of SARS-CoV-2 cell entry (AID 1645846); also: nearly all actives have a fitted effect of over 45% in size
# Settings: SARS-CoV-2 pseudovirus cell entry assay, luminescence; activity change, negative = inhibition: at 57.1 µM (top of the series) unless noted; series mostly up to 57.1 µM
# In short: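 Inhibition of spike-mediated entry was scored in human ACE2-transfected Expi293F cells. Particles were MLV-pseudotyped with Wuhan-Hu-1 S carrying a 19-aa C-terminal deletion; signal was luciferase after two days, scaled between spike PP and fusion-protein-free PP.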
SMILES,"activity change, negative = inhibition [%]",Potency
CC(O)Cn1cnc2c1c(=O)n(C)c(=O)n2C (stereo not drawn),0.504,–
CC(C)Cc1ccc(C(C)C(=O)OCc2ccccn2)cc1 (stereo not drawn),-13.1,–
CCC(=O)Oc1ccc2c(c1)CC[C@@H]1[C@@H]2CC[C@@]2(C)[C@H]1C[C@@H](OC(=O)CC)[C@@H]2OC(=O)CC,–,inactive
